Inconclusive results are not listed. Calls of active or inactive are those of the source. How the source made its calls: active means hit-call score of the fitted dose curve at least 0.9, where 1 is the maximum; inconclusive means response in the unintended direction; inactive means score below 0.9.
Key:
[1] = molecular target: Adra2b (gene 24174) (UniProt P19328); assay: NVS_GPCR_rmAdra2B: NovaScreen (NVS) G Protein-Coupled Receptor Assay for hybird cells Adrenergic, Alpha 2B Receptor (Adra2B) (AID 2283306)
Adra2b (gene 24174), sequence (P19328 whole entry, looked up): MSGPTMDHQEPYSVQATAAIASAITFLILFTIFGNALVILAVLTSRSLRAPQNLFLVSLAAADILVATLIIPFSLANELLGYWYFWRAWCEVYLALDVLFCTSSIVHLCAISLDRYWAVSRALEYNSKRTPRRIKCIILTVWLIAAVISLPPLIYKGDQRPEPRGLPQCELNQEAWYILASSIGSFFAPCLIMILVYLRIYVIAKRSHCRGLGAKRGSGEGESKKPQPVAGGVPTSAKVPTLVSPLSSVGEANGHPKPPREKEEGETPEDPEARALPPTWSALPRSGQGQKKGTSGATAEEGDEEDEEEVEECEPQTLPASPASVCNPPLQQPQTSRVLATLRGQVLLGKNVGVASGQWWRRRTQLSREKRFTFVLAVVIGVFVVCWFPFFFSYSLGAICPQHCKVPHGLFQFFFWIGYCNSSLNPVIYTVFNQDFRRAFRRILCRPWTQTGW
In short: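 Radioligand filter-binding assay on membrane proteins from neuroglioma/blastoma hybrid cells (rodent), 1 h after dosing; scintillation counting, loss of signal vs DMSO. Primary screen in duplicate at 25 uM, actives then run in concentration series.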

[2] = molecular target: rat Opioid Receptor, Non-selective Sodium (Na+) Binding, Oprm1 (gene 25601) (UniProt P33535); assay: NVS_GPCR_rOpiate_NonSelectiveNa: NovaScreen (NVS) G Protein-Coupled Receptor Assay for rat Opioid Receptor, Non-selective Sodium (Na+) Binding (AID 2283311)
rat Opioid Receptor, Non-selective Sodium (Na+) Binding, Oprm1 (gene 25601), sequence (P33535 whole entry, looked up): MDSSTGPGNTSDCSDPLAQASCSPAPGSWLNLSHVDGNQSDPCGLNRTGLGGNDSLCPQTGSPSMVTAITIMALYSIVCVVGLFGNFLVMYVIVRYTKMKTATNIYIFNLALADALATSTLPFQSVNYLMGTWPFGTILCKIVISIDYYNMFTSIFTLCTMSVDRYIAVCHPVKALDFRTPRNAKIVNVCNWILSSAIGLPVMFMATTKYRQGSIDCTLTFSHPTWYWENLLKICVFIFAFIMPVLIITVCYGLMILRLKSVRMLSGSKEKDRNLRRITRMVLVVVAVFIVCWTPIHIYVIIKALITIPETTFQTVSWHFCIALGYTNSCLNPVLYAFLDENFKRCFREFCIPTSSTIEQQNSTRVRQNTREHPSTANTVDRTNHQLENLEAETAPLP
In short: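 Rat forebrain membranes, radioligand displacement with filter scintillation counting, 1.5 h incubation. Screened in duplicate at 25 µM; hits then run in concentration-response up to 50 µM; loss of binding fitted versus DMSO.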

[3] = tested on: rat Adrenergic, Alpha 1B Receptor (Adra1B), gene 24173; assay: NVS_GPCR_rAdra1B: NovaScreen (NVS) G Protein-Coupled Receptor Assay for rat Adrenergic, Alpha 1B Receptor (Adra1B) (AID 2283297)
In short: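 Rat liver membranes, radioligand displacement with filter-based scintillation detection, 1 h incubation. Primary screen in duplicate at 25 uM; actives retested in concentration series; activity relative to DMSO.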

[4] = tested on: guinea pig Atrionatriuretic Peptide Receptor A (ANPA), gene 100135578; assay: NVS_GPCR_gANPA: NovaScreen (NVS) G Protein-Coupled Receptor Assay for guinea pig Atrionatriuretic Peptide Receptor A (ANPA) (AID 2283291)
In short: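 Radioligand binding to guinea pig cerebellar membranes was measured after 1 h by filter-based scintillation counting. Chemicals were tested in duplicate at 25 uM, with hits run in concentration-response to a maximum of 50 uM. Binding loss was fitted against DMSO.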

[5] = molecular target: human Opioid Receptor Mu (Opiate Mu), OPRM1 (gene 4988) (UniProt P35372); assay: NVS_GPCR_hOpiate_mu: NovaScreen (NVS) G Protein-Coupled Receptor Assay for human Opioid Receptor Mu (Opiate Mu) (AID 2283290);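 further: hits lower bound tracer signal versus DMSO meaning displacement of the ligand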
human Opioid Receptor Mu (Opiate Mu), OPRM1 (gene 4988), sequence (P35372 whole entry, looked up): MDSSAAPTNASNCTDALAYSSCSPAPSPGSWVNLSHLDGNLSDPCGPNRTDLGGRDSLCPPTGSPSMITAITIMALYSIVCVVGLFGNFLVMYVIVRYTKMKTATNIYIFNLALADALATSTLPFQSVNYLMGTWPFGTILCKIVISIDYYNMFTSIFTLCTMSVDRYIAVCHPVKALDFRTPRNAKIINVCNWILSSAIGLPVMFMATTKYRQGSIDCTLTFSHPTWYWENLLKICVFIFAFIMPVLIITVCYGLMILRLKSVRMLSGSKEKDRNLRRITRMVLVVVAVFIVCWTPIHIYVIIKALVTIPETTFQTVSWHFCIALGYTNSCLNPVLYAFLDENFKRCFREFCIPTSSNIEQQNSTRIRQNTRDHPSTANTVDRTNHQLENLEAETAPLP
In short: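 Radioligand displacement binding on membranes from CHO cells expressing the receptor, 2.5 h after dosing, filter-based scintillation counting; loss of signal vs DMSO baseline. Screened in duplicate at 25 uM, actives then run in concentration series.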

[6] = molecular target: rat Corticotropin Releasing Factor Receptor (CRF), Crhr1 (gene 58959) (UniProt P35353); assay: NVS_GPCR_rCRF: NovaScreen (NVS) G Protein-Coupled Receptor Assay for rat Corticotropin Releasing Factor Receptor (CRF) (AID 2283300)
rat Corticotropin Releasing Factor Receptor (CRF), Crhr1 (gene 58959), sequence (P35353 whole entry, looked up): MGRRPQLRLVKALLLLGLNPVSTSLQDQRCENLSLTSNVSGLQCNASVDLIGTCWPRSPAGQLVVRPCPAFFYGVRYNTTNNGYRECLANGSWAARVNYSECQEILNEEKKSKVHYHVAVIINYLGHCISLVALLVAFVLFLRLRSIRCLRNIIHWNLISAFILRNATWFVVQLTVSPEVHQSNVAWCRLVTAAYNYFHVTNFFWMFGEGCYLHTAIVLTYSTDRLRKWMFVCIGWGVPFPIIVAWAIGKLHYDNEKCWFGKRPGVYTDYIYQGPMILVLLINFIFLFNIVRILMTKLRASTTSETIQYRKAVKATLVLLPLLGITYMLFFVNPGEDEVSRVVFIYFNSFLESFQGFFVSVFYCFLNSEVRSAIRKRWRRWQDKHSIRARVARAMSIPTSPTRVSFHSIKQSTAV
In short: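 Rat cortical membranes used as receptor source in a radioligand competitive displacement binding assay; scintillation read 2 h after dosing. Primary screen run in duplicate at 25 uM; loss of signal versus DMSO baseline indicates binding.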

[7] = molecular target: rat Adrenergic Receptor, Beta (Adrb), Non-selective Binding, Adrb1 (gene 24925) (UniProt P18090); assay: NVS_GPCR_rAdrb_NonSelective: NovaScreen (NVS) G Protein-Coupled Receptor Assay for rat Adrenergic Receptor, Beta (Adrb), Non-selective Binding (AID 2283298)
rat Adrenergic Receptor, Beta (Adrb), Non-selective Binding, Adrb1 (gene 24925), sequence (P18090 whole entry, looked up): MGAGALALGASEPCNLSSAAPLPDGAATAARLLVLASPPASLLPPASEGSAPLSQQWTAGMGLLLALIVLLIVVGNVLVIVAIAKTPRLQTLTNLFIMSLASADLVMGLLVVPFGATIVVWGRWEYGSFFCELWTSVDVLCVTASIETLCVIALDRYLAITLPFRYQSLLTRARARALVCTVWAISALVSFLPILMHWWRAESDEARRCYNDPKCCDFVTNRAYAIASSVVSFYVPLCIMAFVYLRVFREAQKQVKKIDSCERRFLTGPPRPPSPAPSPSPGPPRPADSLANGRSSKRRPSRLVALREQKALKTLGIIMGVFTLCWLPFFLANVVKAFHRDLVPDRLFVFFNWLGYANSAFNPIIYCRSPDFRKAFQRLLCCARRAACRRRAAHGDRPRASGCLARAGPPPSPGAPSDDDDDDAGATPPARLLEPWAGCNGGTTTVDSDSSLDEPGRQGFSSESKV
In short: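 Non-selective beta-adrenergic radioligand binding in rat cortical membranes, 1 h incubation, filter-based scintillation read-out. Primary screen 25 uM in duplicate; hits retested in concentration-response up to 50 uM, DMSO baseline.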

[8] = molecular target: rat Gamma-Aminobutyric Acid Type B Receptor (GABBR), Gabbr1 (gene 81657) (UniProt Q9Z0U4); assay: NVS_GPCR_rGABBR: NovaScreen (NVS) G Protein-Coupled Receptor Assay for rat Gamma-Aminobutyric Acid Type B Receptor (GABBR) (AID 2283301)
In short: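 Radioligand displacement on rat cortical membranes, 1 h, filter-based scintillation counting. Primary screen at 25 uM in duplicate; compounds passing threshold re-tested in concentration-response up to 50 uM; loss of binding fitted against DMSO.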

[9] = molecular target: rat Neurokinin-1 Receptor (NK1), Tacr1 (gene 24807) (UniProt P14600); assay: NVS_GPCR_rNK1: NovaScreen (NVS) G Protein-Coupled Receptor Assay for rat Neurokinin-1 Receptor (NK1) (AID 2283309)
rat Neurokinin-1 Receptor (NK1), Tacr1 (gene 24807), sequence (P14600 whole entry, looked up): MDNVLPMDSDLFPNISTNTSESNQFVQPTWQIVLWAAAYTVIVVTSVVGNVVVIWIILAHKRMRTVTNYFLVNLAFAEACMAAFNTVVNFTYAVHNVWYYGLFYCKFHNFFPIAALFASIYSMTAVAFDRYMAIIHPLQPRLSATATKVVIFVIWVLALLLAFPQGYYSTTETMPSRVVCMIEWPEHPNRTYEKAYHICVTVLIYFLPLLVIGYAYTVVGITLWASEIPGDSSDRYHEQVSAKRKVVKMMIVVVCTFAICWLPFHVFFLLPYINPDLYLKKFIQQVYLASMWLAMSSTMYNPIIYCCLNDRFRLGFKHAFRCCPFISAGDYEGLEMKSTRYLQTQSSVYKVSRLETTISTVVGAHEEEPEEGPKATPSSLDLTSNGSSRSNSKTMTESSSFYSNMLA
In short: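 Rat submaxillary gland membranes; radioligand displacement read by filter-based scintillation counting after 1 h. Primary screen in duplicate at 25 uM; actives retested in concentration series; loss of binding fitted versus DMSO.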

[10] = molecular target: rat Serotonin, 5-Hydroxytryptamine Receptor (5HT), Non-Selective Binding, Htr1a (gene 24473) (UniProt P19327); assay: NVS_GPCR_r5HT_NonSelective: NovaScreen (NVS) G Protein-Coupled Receptor Assay for rat Serotonin, 5-Hydroxytryptamine Receptor (5HT), Non-Selective Binding (AID 2283295)
rat Serotonin, 5-Hydroxytryptamine Receptor (5HT), Non-Selective Binding, Htr1a (gene 24473), sequence (P19327 whole entry, looked up): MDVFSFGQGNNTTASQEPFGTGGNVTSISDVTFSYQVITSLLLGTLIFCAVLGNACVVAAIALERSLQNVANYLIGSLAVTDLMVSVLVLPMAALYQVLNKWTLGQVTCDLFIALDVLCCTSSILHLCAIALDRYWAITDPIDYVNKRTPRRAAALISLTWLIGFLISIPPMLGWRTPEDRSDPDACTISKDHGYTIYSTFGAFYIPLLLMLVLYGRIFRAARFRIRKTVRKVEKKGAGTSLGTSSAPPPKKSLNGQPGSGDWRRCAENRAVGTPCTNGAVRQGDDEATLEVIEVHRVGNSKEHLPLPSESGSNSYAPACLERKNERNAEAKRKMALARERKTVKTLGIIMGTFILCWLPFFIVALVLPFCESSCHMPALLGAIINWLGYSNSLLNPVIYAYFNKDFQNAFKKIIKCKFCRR
In short: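 Radioligand displacement on rat cortical membranes, 1 h incubation, filter-based scintillation counting. Primary duplicates at 25 uM, actives retested in concentration series; loss of signal fitted against DMSO as baseline.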

[11] = molecular target: rat Adrenergic Receptor, Alpha 2 (Adra2), Non-selective Binding, Adra2a (gene 25083) (UniProt P22909); assay: NVS_GPCR_rAdra2_NonSelective: NovaScreen (NVS) G Protein-Coupled Receptor Assay for rat Adrenergic Receptor, Alpha 2 (Adra2), Non-selective Binding (AID 2283299)
rat Adrenergic Receptor, Alpha 2 (Adra2), Non-selective Binding, Adra2a (gene 25083), sequence (P22909 whole entry, looked up): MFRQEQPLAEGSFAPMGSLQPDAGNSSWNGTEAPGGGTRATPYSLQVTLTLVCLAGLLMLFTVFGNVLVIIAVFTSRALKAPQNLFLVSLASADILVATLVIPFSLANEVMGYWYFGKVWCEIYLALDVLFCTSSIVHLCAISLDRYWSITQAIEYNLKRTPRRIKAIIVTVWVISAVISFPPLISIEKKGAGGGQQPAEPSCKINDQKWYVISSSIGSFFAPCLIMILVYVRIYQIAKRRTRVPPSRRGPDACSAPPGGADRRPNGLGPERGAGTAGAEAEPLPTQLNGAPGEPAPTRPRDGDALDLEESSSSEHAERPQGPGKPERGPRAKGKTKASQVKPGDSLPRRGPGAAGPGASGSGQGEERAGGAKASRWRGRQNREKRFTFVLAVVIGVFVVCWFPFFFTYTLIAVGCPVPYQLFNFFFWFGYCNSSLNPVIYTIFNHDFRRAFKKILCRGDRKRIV
In short: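 Rat cortical membranes, radioligand competitive displacement read by filter-based scintillation counting 1.25 hours after dosing. Primary screen in duplicate at 25 uM; actives followed up in concentration series.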

[12] = molecular target: rat Adrenergic, Alpha 1, Non-selective Receptor (Adra1), Adra1a (gene 29412) (UniProt P43140); assay: NVS_GPCR_rAdra1_NonSelective: NovaScreen (NVS) G Protein-Coupled Receptor Assay for rat Adrenergic, Alpha 1, Non-selective Receptor (Adra1) (AID 2283289)
rat Adrenergic, Alpha 1, Non-selective Receptor (Adra1), Adra1a (gene 29412), sequence (P43140 whole entry, looked up): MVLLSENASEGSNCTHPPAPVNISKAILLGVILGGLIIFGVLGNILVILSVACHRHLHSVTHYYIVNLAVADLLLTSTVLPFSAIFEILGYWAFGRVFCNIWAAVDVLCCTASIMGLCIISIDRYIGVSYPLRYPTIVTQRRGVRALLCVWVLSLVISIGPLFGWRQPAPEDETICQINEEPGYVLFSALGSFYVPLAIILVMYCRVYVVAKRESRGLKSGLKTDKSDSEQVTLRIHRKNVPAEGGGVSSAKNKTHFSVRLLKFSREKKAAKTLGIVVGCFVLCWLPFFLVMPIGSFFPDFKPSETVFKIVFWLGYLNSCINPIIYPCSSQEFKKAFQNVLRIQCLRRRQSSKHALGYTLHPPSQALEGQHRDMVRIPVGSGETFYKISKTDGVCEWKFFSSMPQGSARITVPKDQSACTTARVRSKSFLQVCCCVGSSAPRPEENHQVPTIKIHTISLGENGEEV
In short: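 Rat forebrain membranes; radioligand displacement read by filter-based scintillation counting 1 h after dosing. Primary screen in duplicate at 25 uM; hits (e.g. ≥30% inhibition) rerun as concentration–response to 50 uM max. Fitted versus DMSO.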

[13] = molecular target: guinea pig Serotonin, 5-Hydroxytryptamine Receptor 4 (5HT4), HTR4 (gene 100135548) (UniProt O70528); assay: NVS_GPCR_g5HT4: NovaScreen (NVS) G Protein-Coupled Receptor Assay for guinea pig Serotonin, 5-Hydroxytryptamine Receptor 4 (5HT4) (AID 2283294)
In short: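 Guinea pig striatal membranes; radioligand competitive displacement, filtration and scintillation counting after 1 h. Primary screen in duplicate at 25 uM; actives then tested in concentration series; loss of binding signal fitted relative to DMSO.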

[14] = molecular target: rat Adrenergic, Alpha 1A Receptor (Adra1A), Adra1a (gene 29412) (UniProt P43140); assay: NVS_GPCR_rAdra1A: NovaScreen (NVS) G Protein-Coupled Receptor Assay for rat Adrenergic, Alpha 1A Receptor (Adra1A) (AID 2283296)
rat Adrenergic, Alpha 1A Receptor (Adra1A), Adra1a (gene 29412), sequence (P43140 whole entry, looked up): as above
In short: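 Rat cortical membranes pretreated with chlorethyl clonidine; competitive radioligand displacement, 1 h. Filter-based scintillation counting. Primary screen in duplicate at 25 uM, actives followed in concentration series.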

[15] = molecular target: rat Histamine Receptor (H3), Hrh3 (gene 85268) (UniProt Q9QYN8); assay: NVS_GPCR_rH3: NovaScreen (NVS) G Protein-Coupled Receptor Assay for rat Histamine Receptor (H3) (AID 2283303)
rat Histamine Receptor (H3), Hrh3 (gene 85268), sequence (Q9QYN8 whole entry, looked up): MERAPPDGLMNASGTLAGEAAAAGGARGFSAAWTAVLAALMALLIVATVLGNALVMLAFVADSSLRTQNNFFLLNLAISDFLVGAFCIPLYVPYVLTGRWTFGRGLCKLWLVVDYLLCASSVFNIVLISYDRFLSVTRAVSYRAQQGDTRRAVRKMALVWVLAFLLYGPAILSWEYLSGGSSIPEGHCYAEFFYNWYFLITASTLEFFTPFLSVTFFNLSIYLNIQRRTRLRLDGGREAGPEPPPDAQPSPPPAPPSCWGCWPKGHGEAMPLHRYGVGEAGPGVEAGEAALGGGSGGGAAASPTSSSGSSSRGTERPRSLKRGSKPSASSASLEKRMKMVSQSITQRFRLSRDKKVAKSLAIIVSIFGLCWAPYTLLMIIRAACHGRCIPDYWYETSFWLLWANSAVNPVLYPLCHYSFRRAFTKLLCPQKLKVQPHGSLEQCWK
In short: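 Rat forebrain membranes incubated 1 h with compound; radioligand displacement measured by filter-based scintillation counting. Single-concentration duplicates at 25 µM, then concentration-response up to 50 µM, relative to DMSO.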

[16] = molecular target: Metabotropic glutamate receptor 1 (Rattus norvegicus) (UniProt P23385); assay: NVS_GPCR_rmMGluR1: NovaScreen (NVS) G Protein-Coupled Receptor Assay for rat Glutamate Metabotropic Receptor 1 (MGluR1) (AID 2283305)
In short: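 Rat cerebellum membrane preparation, radioligand displacement binding read by filter-based scintillation counting 1 hour after dosing. Initial duplicate single-point screen at 25 uM, then concentration-response up to 50 uM; loss of signal versus DMSO baseline scored.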

[17] = molecular target: rat Glutamate Metabotropic Receptor 5 (MGluR5), Grm5 (gene 24418) (UniProt P31424); assay: NVS_GPCR_rmMGluR5: NovaScreen (NVS) G Protein-Coupled Receptor Assay for rat Glutamate Metabotropic Receptor 5 (MGluR5) (AID 2283307)
In short: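 Rat whole-brain membrane preparation; filter-based radioligand binding read by scintillation counting, 1.5 h after dosing. Single-point screen at 25 uM in duplicate; hits over threshold (e.g. 30% inhibition) retested in concentration-response up to 50 uM; loss of signal vs DMSO.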

[18] = molecular target: guinea pig Bradykinin Receptor B2 (BK2), BDKRB2 (gene 100135486) (UniProt O70526); assay: NVS_GPCR_gBK2: NovaScreen (NVS) G Protein-Coupled Receptor Assay for guinea pig Bradykinin Receptor B2 (BK2) (AID 2283292)
In short: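 Radioligand displacement on guinea pig ileum membranes for 1 h, read by filter-based scintillation counting; loss of signal relative to DMSO. Compounds were screened in duplicate at 25 uM, and those passing the threshold were retested in concentration-response up to 50 uM.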

[19] = molecular target: rat Neurokinin-3 Receptor (NK3), Tacr3 (gene 24808) (UniProt P16177); assay: NVS_GPCR_rNK3: NovaScreen (NVS) G Protein-Coupled Receptor Assay for rat Neurokinin-3 Receptor (NK3) (AID 2283310)
In short: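 Rat cortical membranes; radioligand binding with filtration and scintillation counting, 2 h after dosing. Primary screen in duplicate at 25 uM, then concentration-response up to 50 uM; loss of binding signal relative to DMSO.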

[20] = molecular target: rat Neurotensin Receptor (NTS), Ntsr1 (gene 366274) (UniProt P20789); assay: NVS_GPCR_rNTS: NovaScreen (NVS) G Protein-Coupled Receptor Assay for rat Neurotensin Receptor (NTS) (AID 2283308)
In short: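 Rat forebrain membranes; radioligand binding with competitive displacement, read by filter-based scintillation counting 1 h after dosing. Primary screen in duplicate at 25 uM; actives (e.g., 30% inhibition) rerun in concentration-response up to 50 uM, loss-of-signal versus DMSO.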

CN/C(=N\[N+](=O)[O-])NCc1cnc(Cl)s1
AC50 [1]: 8.79 µM (active)

CCOP(=O)(OCC)Oc1nc(Cl)c(Cl)cc1Cl
AC50 [2]: 25 µM (active)

COc1cc(Cl)c(OC)cc1Cl
outcome [3]: inactive

CS(=O)(=O)c1cc(C(F)(F)F)ccc1C(=O)c1cnoc1C1CC1
outcome [4]: inactive

CCCCC(O)(Cn1cncn1)c1ccc(Cl)cc1Cl (stereo not drawn)
AC50 [5]: 4.96 µM (active)

CCN(CC)C(=O)C(C)Oc1cccc2ccccc12 (stereo not drawn)
AC50 [5]: 14.8 µM (active) | outcome [6]: inactive

CCNP(=S)(OC)O/C(C)=C/C(=O)OC(C)C (stereo not drawn)
outcome [7]: inactive | outcome [8]: inactive | outcome [9]: inactive

COC(=O)N(C(=O)N1CO[C@@]2(C(=O)OC)Cc3cc(Cl)ccc3C2=N1)c1ccc(OC(F)(F)F)cc1
outcome [10]: inactive | outcome [11]: inactive | outcome [6]: inactive

CC(C)=CC1C(C(=O)OCc2coc(Cc3ccccc3)c2)C1(C)C (stereo not drawn)
AC50 [5]: 7.58 µM (active)

CNC(=O)N(C)c1nnc(C(C)(C)C)s1
outcome [4]: inactive

Cn1c(-c2ccccc2)cc(-c2ccccc2)[n+]1C
AC50 [12]: 5.28 µM (active) | AC50 [13]: 6.94 µM (active) | AC50 [14]: 7.91 µM (active) | AC50 [3]: 16.5 µM (active) | AC50 [7]: 9.62 µM (active) | AC50 [11]: 3.72 µM (active) | AC50 [1]: 0.891 µM (active) | outcome [9]: inactive

O=C1C2CC=CCC2C(=O)N1SC(Cl)(Cl)Cl (stereo not drawn)
AC50 [5]: 9.7 µM (active) | outcome [15]: inactive | AC50 [16]: 25 µM (active) | outcome [2]: inactive

CC1(C)CCC(=Cc2ccc(Cl)cc2)C1(O)Cn1cncn1 (stereo not drawn)
outcome [3]: inactive

CCSC(=O)N1CCCCCC1
outcome [4]: inactive

N#Cc1c[nH]cc1-c1cccc2c1OC(F)(F)O2
outcome [10]: inactive | outcome [11]: inactive

CNC(=O)Oc1cccc2ccccc12
outcome [14]: inactive

CS(=O)(=O)c1ccc(C(=O)C2C(=O)CCCC2=O)c([N+](=O)[O-])c1
outcome [8]: inactive

Nc1c(Cl)c(Cl)nc(C(=O)O)c1Cl
outcome [17]: inactive

COC(=O)NC(=S)Nc1ccccc1NC(=S)NC(=O)OC
outcome [18]: inactive

CCCCC(C#N)(Cn1cncn1)c1ccc(Cl)cc1 (stereo not drawn)
outcome [19]: inactive

O=C(Nc1ccccc1-c1ccc(Cl)cc1)c1cccnc1Cl
outcome [20]: inactive

Cc1cc(C)nc(Nc2ccccc2)n1
outcome [9]: inactive

Cc1ccc(N=CN(C)C=Nc2ccc(C)cc2C)c(C)c1
AC50 [12]: 1.5 µM (active) | outcome [10]: inactive | outcome [14]: inactive | AC50 [11]: 0.219 µM (active) | AC50 [1]: 0.779 µM (active)

N#CN=C1SCCN1Cc1ccc(Cl)nc1
outcome [6]: inactive | outcome [1]: inactive

CCOc1nc(F)cc2nc(S(=O)(=O)Nc3c(Cl)cccc3Cl)nn12
outcome [12]: inactive

COCC(C)N(C(=O)CCl)c1c(C)csc1C (stereo not drawn)
AC50 [2]: 16 µM (active)

COP(=O)(OC)O/C(C)=C/C(=O)N(C)C
outcome [14]: inactive

COP(=S)(OC)SCn1nnc2ccccc2c1=O
outcome [5]: inactive

CCCN(CC)CC1COC2(CCC(C(C)(C)C)CC2)O1 (stereo not drawn)
AC50 [11]: 16.7 µM (active) | AC50 [15]: 12.2 µM (active) | AC50 [1]: 25 µM (active) | AC50 [2]: 13.8 µM (active)
